Experimental findings from ChEMBL document CHEMBL3433997, “St. Jude Leishmania screening dataset” (2016) are described below.

Common to all, as to assay type: functional
Test [1] addresses Solute carrier family 2, facilitated glucose transporter member 1 (Homo sapiens) (UniProt P11166). Nature of the test: ST_JUDE_LEISH: Cytotoxicity at 2uM final concentration against transgenic Leishmania Mexicana promastigotes LmGLUT1 that are glucose transport deficient and complemented with the human glucose transporter GLUT1. Activity is measured by DNA content using SYBR green in vitro.

The target of test [2] is Hexose transporter 1 (Plasmodium falciparum) (UniProt O97467). The test can be described thus: ST_JUDE_LEISH: Cytotoxicity at 2uM final concentration against transgenic Leishmania Mexicana promastigotes LmPfHT that are glucose transport deficient and complemented with the Plasmodium falciparum hexose transporter. Activity is measured by DNA content using SYBR green in vitro.

Test [3] deals with Glucose transporter (Leishmania mexicana) (UniProt O61059). The test can be described thus: ST_JUDE_LEISH: Cytotoxicity at 2uM final concentration against transgenic Leishmania Mexicana promastigotes LmGT2 that are glucose transport deficient and complemented with the L. Mexicana glucose transporter 2. Activity is measured by DNA content using SYBR green in vitro.

Sequence of Solute carrier family 2, facilitated glucose transporter member 1 (Homo sapiens) (P11166 whole entry): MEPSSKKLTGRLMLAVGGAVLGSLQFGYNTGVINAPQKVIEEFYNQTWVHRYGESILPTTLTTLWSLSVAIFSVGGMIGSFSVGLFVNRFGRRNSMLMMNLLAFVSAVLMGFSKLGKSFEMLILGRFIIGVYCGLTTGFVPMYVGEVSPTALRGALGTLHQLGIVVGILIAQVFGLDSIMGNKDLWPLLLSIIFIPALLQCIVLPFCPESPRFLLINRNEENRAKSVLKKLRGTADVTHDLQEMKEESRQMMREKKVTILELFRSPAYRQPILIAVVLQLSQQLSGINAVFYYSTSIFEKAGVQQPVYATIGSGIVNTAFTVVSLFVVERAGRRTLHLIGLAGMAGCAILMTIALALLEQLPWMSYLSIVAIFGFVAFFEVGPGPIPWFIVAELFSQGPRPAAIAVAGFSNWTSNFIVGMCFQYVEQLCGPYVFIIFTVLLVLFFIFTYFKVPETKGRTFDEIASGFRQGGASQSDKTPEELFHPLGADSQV

One may read the inhibition as the drop in the measured response relative to a control, in per cent. For `CC(C)(C)c1ccc(NC(=O)Nc2ccc(Cn3ncc(N4CCCNCC4)c(Cl)c3=O)cc2)cc1`, the inhibition in test [1] turned out to be 6.36%; in test [2], 6.82%; in test [3], 3.41%.

As for `OC(CNCc1ccco1)Cn1c2ccc(Br)cc2c2cc(Br)ccc21` (stereo unspecified), the inhibition in test [1] was found to be 5.15%; in test [2], 3.41%; in test [3], 2.56%.

On to `Cc1cc(=NN=Cc2ccc(Cl)cc2)c2cc(C(F)(F)F)ccc2[nH]1`, for which the inhibition was 1.05% in test [1], -4.87% in test [2] and 5.23% in test [3].

Turning to `Cn1cccc1CCNCc1ccc(-c2cccc(-c3nc4ccccc4[nH]3)c2)cc1`, the inhibition in test [1] stood at 3.79%; in test [2] it was 3.07%; in test [3] it was 2.55%.

Regarding `Cc1cccc2nc(C(=O)Nc3nc(CN4CCC(C)CC4)cs3)cn12`, the inhibition in test [1] is -0.22%; in test [2], -1.59%; in test [3] it was 1.62%.

As for `COc1cc(NC(=O)/C=C/c2cc(F)cc(F)c2F)cc(OCCN2CCCCC2)c1`, the inhibition in test [1] was 5.16%; in test [2] it was 3.35%; in test [3], 4.25%.

On to `CO/C(=C\C=C/c1cc2cc(Cl)c(Cl)cc2[nH]1)C(=O)NC1CC(C)(C)N(C)C(C)(C)C1`, for which the values for the inhibition in test [1], in test [2] and in test [3] were 7.24%, 5.6% and 5.19%, respectively.

Regarding `COc1ccc(NC(=O)NCC2CCCN(CCCCCNC(=O)/C=C/c3ccc(Cl)c(Cl)c3)C2)c(OC)c1` (stereo unspecified), the inhibition in test [1] is -0.03%; in test [2], 3.1%; in test [3], 0.18%.

Turning to `O=C(/C=C/c1ccc(Cl)c(Cl)c1)NCCCCCN1CCCN(C(=O)Nc2cc(Cl)cc(Cl)c2)CC1`, the inhibition in test [1] came to 3.31%; in test [2], 3.85%; in test [3], 6.4%.

Turning to `CCNc1cc(C(=O)N[C@@H](Cc2ccccc2)[C@H](O)CNCCc2cccc(C(F)(F)F)c2)cc(N2CCCC2=O)c1`, the inhibition in test [1] is 1.16%; in test [2], 1.57%; in test [3], -0.87%.

On to `Cc1cccc2nc(-c3ccc(-c4ccc(CNCCCN5CCCC5=O)cc4)s3)[nH]c12`, for which the inhibition turned out to be 2.02% in test [1], 3.54% in test [2] and 3.25% in test [3].

As to `CCCCN1CCCC[C@H]1[C@@H](O)c1ccnc2ccc(OCC)cc12`, the results for the inhibition in test [1], in test [2] and in test [3] were 2.63%, 3.12% and 3.68%, respectively.
